# Measurements reported in ChEMBL document CHEMBL3988442, “University of Dundee, Small-Polar-MMV Screening Library” (2021).
# For some assays here: Potency and affinity values are given separately.
# Assays:
# Set-up in all cases: scale not given: direction of the effect not stated beside the values
# [1] = target: Protein translocase subunit SecA (Escherichia coli (strain K12)) (UniProt P10408); assay: Assay to Identify E. coli SecA ATPase Inhibitors; assay type: functional; conditions: 30 µM
# [2] = target: T1, Ubiquitin-activating enzyme e1, putative (Leishmania donovani (strain BPK282A1)) (UniProt E9BSI1); assay: Leishmania donovani Ubiquitin Activating Enzyme (LdE1); assay type: functional; conditions: 30 µM
# T1 sequence (whole entry): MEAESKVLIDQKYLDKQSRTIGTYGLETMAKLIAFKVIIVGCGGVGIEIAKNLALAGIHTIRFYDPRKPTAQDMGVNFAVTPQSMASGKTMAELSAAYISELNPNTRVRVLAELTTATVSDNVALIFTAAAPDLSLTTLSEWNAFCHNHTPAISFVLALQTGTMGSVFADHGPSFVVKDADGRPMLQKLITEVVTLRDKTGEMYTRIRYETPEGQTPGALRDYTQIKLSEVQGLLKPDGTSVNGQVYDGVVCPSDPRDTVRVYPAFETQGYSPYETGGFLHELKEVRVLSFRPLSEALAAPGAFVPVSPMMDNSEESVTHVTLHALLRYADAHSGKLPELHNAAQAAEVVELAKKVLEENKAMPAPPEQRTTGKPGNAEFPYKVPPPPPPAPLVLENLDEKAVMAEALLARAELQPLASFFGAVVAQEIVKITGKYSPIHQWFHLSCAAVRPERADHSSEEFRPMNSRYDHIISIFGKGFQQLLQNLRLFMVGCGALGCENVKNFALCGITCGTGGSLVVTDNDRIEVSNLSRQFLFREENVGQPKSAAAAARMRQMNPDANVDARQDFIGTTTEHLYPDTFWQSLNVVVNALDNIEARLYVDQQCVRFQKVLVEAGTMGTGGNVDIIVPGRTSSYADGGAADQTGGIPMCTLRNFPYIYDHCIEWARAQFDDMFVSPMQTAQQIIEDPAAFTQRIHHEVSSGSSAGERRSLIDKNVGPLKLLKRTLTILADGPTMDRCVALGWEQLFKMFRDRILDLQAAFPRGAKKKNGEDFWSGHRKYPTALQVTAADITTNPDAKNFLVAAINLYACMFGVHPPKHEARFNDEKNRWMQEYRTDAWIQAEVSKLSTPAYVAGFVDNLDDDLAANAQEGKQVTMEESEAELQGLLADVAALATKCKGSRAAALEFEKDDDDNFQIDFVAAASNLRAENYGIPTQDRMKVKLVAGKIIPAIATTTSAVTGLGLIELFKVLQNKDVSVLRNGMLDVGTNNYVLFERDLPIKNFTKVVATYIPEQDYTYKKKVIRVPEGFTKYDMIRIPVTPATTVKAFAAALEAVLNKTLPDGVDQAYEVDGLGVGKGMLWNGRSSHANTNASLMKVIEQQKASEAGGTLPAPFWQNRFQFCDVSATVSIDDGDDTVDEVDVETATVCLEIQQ
# [3] = target: AMP-activated protein kinase, AMPK (Homo sapiens) (UniProt P54646+O43741+P54619+Q9UGJ0+Q9Y478+Q13131+Q9UGI9); assay: AMP-dependent Kinase enzyme assay. An in vitro enzyme assay that detects ADP turnover that is directly proportional to AMPK activity. This uses naive AMPK that is activated during the assay with MK-8722; assay type: functional; conditions: 30 µM
# [4] = target: Sialic acid-binding Ig-like lectin 9 (Homo sapiens) (UniProt Q9Y336); assay: Hs-Siglec9 ALPHAscreen SOP 20170721; conditions: 10 µM
# Chain of Sialic acid-binding Ig-like lectin 9 (Homo sapiens) (Q9Y336 whole entry): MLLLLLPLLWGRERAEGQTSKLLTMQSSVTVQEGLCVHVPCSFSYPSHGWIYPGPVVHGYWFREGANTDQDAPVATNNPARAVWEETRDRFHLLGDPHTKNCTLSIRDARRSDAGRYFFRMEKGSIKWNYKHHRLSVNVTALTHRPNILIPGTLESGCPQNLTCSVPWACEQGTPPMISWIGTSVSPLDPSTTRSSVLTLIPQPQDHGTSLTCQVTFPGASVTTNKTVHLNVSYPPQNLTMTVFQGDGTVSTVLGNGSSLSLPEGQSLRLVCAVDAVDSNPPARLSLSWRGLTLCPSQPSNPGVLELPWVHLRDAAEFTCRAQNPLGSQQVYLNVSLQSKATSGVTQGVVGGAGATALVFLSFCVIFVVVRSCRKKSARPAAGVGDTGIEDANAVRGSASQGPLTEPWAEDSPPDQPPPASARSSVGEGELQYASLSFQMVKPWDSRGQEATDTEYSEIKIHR
# Trypanosoma cruzi = assay: Trypanosoma cruzi phosphomannomutase and mannose-1-phosphate guanylyltransferase assay; assay type: functional; conditions: 10 µM
# [5] = target: T2, Arginase-2, mitochondrial (Homo sapiens) (UniProt P78540); assay: in vitro enzyme assay to detect the production of urea directly proportional to the activity of Arginase II; assay type: functional; conditions: 33.3 µM; further: in the data most compounds retested in dose-response had high values
# T2 sequence (whole entry): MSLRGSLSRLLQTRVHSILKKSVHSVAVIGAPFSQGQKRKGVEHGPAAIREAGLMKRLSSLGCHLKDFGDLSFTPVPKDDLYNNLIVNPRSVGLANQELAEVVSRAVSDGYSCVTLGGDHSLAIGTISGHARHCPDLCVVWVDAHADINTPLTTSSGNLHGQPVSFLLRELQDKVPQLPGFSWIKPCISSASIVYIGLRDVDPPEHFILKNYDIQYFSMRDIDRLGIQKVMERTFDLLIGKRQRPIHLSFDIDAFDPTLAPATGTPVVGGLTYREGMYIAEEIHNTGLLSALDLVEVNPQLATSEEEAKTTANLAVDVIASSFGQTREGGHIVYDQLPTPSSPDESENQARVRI
# [6] = target: T3, Proteasome subunit beta (Trypanosoma cruzi) (UniProt O96673); assay: Trypanosoma cruzi proteasome chymotrypsin-like activity (TcProtChymo) assay.; further: in the data most compounds retested in dose-response had high values; assay type: functional; conditions: 9.37 µM
# T3 sequence (whole entry): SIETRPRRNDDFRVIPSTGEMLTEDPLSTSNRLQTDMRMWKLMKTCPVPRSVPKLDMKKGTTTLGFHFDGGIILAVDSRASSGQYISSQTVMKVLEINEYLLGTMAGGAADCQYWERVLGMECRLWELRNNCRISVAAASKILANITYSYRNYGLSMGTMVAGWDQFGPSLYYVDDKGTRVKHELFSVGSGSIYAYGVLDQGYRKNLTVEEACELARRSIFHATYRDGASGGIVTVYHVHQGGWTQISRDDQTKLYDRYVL
# Homo sapiens = organism: Homo sapiens; assay: To identify inhibition of the IFN signalling (Jak-Stat) pathway via expression of an eGFP reporter gene under the control of an IFN-stimulated response element (ISRE) containing MxA promoter.; assay type: functional; conditions: 30 µM
# [7] = target: T4, Tyrosyl-tRNA synthetase, putative (Trypanosoma cruzi (strain CL Brener)) (UniProt Q4DSP6); assay: Trypanosoma cruzi tyrosyl tRNA synthetase (TcYRS) _High Tyrosine SOP; assay type: functional; conditions: 30 µM; further: in the data most compounds retested in dose-response had high values
# T4 sequence (whole entry): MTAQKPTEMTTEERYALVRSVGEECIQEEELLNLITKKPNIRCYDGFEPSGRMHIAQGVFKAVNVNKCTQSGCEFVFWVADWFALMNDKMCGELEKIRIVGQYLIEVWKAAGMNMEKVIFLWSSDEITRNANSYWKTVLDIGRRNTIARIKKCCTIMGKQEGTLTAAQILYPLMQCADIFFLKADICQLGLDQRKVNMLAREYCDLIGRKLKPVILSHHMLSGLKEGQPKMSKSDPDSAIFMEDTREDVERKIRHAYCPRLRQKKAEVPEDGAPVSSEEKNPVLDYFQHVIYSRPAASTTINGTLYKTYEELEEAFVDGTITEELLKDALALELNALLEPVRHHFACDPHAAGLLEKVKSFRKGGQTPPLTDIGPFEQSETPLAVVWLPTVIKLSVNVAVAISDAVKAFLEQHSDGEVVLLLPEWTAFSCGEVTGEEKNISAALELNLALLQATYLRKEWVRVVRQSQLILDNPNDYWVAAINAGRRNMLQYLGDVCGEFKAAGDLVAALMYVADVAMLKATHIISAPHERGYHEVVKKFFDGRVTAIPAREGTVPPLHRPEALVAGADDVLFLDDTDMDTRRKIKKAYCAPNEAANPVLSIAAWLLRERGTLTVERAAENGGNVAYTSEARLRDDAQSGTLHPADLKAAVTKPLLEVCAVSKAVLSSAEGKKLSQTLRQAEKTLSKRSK
# [8] = target: T4, Tyrosyl-tRNA synthetase, putative (Trypanosoma cruzi (strain CL Brener)); assay: Trypanosoma cruzi tyrosyl tRNA synthetase (TcYRS) SOP; assay type: functional; conditions: 30 µM
# [9] = target: Chromo domain-containing protein 1 (Saccharomyces cerevisiae (strain ATCC 204508 / S288c) (Baker's yeast)) (UniProt P32657); assay: ScCHD-1 Enzyme Inhibition Assay; assay type: functional; conditions: 30 µM; further: in the data most compounds retested in dose-response had high values
# Chain of Chromo domain-containing protein 1 (Saccharomyces cerevisiae (strain ATCC 204508 / S288c) (Baker's yeast)) (P32657 whole entry, the tested form may be a part): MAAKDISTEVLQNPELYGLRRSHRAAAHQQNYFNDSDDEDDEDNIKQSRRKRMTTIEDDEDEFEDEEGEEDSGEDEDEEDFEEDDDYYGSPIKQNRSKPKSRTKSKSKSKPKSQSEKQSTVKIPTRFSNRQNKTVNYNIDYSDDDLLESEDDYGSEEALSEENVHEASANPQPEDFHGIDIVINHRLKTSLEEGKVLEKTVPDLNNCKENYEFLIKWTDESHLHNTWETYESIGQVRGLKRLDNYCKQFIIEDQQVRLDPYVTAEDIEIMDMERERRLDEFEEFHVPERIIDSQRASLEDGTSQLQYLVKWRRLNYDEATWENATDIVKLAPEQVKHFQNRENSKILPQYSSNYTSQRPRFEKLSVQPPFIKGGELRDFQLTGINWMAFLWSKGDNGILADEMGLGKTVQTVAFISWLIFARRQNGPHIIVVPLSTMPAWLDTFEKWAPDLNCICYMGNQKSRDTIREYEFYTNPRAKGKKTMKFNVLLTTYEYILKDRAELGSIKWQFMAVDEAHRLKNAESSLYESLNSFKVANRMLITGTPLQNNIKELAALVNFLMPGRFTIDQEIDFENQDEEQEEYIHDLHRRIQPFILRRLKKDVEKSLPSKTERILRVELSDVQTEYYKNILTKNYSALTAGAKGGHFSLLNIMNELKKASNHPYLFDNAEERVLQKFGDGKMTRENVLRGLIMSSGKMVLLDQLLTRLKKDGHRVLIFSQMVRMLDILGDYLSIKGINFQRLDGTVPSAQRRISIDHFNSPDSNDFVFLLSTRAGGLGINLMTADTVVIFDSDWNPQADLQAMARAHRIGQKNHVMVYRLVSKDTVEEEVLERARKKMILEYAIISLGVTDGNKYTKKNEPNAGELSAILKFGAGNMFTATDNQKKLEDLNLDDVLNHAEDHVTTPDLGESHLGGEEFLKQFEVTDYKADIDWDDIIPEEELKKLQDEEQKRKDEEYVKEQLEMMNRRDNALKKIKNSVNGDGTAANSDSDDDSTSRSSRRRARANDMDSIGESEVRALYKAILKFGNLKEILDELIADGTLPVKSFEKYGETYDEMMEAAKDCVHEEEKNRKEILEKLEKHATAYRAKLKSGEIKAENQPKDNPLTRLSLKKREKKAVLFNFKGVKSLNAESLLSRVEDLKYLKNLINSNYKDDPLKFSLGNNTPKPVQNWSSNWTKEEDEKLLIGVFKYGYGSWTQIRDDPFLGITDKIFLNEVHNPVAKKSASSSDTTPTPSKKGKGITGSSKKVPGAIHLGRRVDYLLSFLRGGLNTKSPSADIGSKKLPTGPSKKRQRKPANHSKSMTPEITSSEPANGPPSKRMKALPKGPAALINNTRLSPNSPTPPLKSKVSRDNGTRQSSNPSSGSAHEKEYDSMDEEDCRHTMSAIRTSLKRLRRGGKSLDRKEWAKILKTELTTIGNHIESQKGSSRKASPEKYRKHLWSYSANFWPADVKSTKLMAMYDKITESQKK
# Chain of Protein translocase subunit SecA (Escherichia coli (strain K12)) (P10408 whole entry): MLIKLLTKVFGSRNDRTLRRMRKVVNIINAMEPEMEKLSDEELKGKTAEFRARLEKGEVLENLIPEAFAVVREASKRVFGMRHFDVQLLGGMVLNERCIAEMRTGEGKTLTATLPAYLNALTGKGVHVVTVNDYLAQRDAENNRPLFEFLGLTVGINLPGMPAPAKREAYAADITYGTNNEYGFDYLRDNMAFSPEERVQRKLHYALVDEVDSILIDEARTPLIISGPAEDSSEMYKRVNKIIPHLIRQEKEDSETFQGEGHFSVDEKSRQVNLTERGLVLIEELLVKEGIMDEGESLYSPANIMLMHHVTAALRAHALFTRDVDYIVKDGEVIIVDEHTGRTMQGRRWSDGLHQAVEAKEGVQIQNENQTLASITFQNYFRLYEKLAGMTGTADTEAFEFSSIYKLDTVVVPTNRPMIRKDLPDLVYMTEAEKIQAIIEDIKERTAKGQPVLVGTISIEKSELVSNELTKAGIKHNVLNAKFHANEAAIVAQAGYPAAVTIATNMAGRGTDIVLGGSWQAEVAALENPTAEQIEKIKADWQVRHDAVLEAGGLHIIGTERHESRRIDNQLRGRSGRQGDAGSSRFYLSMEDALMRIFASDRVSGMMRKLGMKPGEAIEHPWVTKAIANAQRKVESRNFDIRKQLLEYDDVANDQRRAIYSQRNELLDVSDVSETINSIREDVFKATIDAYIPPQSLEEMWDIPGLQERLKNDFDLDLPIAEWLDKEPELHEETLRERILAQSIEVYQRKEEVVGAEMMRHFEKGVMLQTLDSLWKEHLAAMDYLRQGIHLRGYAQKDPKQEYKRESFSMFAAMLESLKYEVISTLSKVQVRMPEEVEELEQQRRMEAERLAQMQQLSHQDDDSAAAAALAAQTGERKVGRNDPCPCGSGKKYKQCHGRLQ
SMILES,Percent Effect [1],Percent Effect [2],Percent Effect [3],Percent Effect [4],Percent Effect (Trypanosoma cruzi),Percent Effect [5],Percent Effect [6],Percent Effect (Homo sapiens),Percent Effect [7],Percent Effect [8],Percent Effect [9]
Cc1ccc(Cl)cc1C(=O)N1CCC2(CC1)c1ccccc1[C@@H](N)[C@@H]2O,-6.01%,5.41%,-7.41%,40.2%,9.85%,-2.38%,19%,2.23%,6.88%,12.2%,10.1%
Cc1nc(CN(C)C2CCN(CC(=O)NC3CCOCC3)C2)no1 (configuration not stated),-1.63%,16.2%,-9.99%,0.0133%,-0.836%,-3.14%,11.1%,11.9%,5.94%,18.3%,-5.55%
Cc1nc[nH]c1CN1C[C@@H]2CC[C@H](C1)N(C(=O)CCc1cnn(C)c1)C2,-1.58%,6.94%,-9.43%,16.8%,4.96%,29.1%,5.09%,-11.8%,2.1%,7.69%,-1%
CC(=O)N1CCC2(CC1)CC[C@@]1(C(=O)N(C)C)CN(S(C)(=O)=O)C[C@@H]21,0.456%,18.9%,-1.01%,10.2%,2.83%,12.7%,4.38%,28.4%,3.23%,18.5%,-8.55%
Cc1nccn1-c1cc(CNC(=O)C(C)(C)C)ccn1,-0.152%,11%,4.7%,6.88%,0.588%,34.1%,18.1%,-3.27%,2.15%,17.5%,-6.75%
CC(C)CCOCCNC(=O)Nc1cc(C(F)(F)F)c[nH]c1=O,-7.54%,8.11%,3.62%,2.66%,-0.464%,-0.924%,1.62%,6.69%,6.93%,13.4%,7.34%
CCc1nc(CN(C)C2CCN(CCn3cc(C#N)cn3)C2)no1 (configuration not stated),1.6%,13.5%,-2.36%,-1.05%,-7.64%,-13.6%,17.5%,23.4%,4.43%,6.17%,-5.98%
CC(C)c1noc(C(C)N2CCN(CCN3CCCC3=O)CC2)n1 (configuration not stated),-5.03%,5.41%,-10%,9.09%,-2.17%,1.6%,-1.62%,9.64%,1.48%,1.24%,0.594%
O=C(CCC1CC1)N1C[C@@H](CN2CCCC2)[C@@H](CO)C1,-2.75%,0%,2.73%,1.73%,-2.46%,-8.28%,3.49%,4.43%,2.15%,6.17%,-2.02%
O=C(NCCNCC1CNc2ccnn2C1)c1ccc(F)cc1 (configuration not stated),-2.2%,8.11%,-6.99%,25.4%,8.3%,0.476%,11.6%,-0.126%,5.82%,14.6%,-2.41%
CC(NC(=O)c1cccs1)C(=O)NCc1cccnc1N1CCCCC1 (configuration not stated),-5.05%,15.6%,4.11%,3.01%,-3.93%,0.712%,9.46%,10.2%,1.94%,7.32%,-4.16%
Cc1nc(C)n(C2CCCN(C(=O)c3cc(C(N)=O)cs3)C2)n1 (configuration not stated),-7.57%,13.9%,0.492%,-4%,0.718%,1.07%,8.92%,-7.04%,2.08%,12.7%,-31.4%
Cc1ccc(O)c(CNC2CCc3nc(C(C)C)nn3C2)n1 (configuration not stated),-9.46%,13.2%,2.66%,6.11%,3.02%,-5.92%,8.15%,-5.66%,1.06%,10.4%,-14.7%
COC(=O)Cn1cccc(S(=O)(=O)N2CCC(C)CC2)c1=O,-2.33%,20%,-5.59%,-8.73%,2.75%,92.1%,14.8%,15.8%,2.12%,10.3%,-10.4%
O=C(NCCNc1ncccn1)N1CCN(Cc2cccnc2)CC1,-10.3%,13.5%,-7.65%,22.9%,10.5%,-16%,6.13%,2.94%,7.39%,23.5%,-14.1%
CNC(=O)CSc1cnn(CC(=O)Nc2cccc(Cl)c2C)c(=O)c1Cl,-2.17%,5.48%,-0.626%,4.21%,-4.31%,2.73%,17.6%,9.06%,4.3%,12.5%,1.71%
CCc1nc(CC(=O)N2CCn3c(nnc3C(F)(F)F)C2)cs1,-2.58%,0%,6.61%,5.79%,0.564%,4.98%,3.17%,-25.8%,-0.49%,0%,-6.79%
CCCn1ccc(C(=O)N2CCC(C)CC2)n1,-3.61%,10.4%,1.17%,5.81%,0.295%,-44.1%,6.49%,-8.22%,8.6%,18.5%,-1.29%
Cc1ccc(CN2CC3(CCN(C(=O)c4cscn4)C3)C2)s1,1.32%,0%,1.31%,11.8%,-2.98%,3.19%,9.85%,-1.49%,7.29%,-1.24%,-1.23%
Cc1nccc(C(=O)N2CCCN(Cc3cnn(C(C)C)c3)CC2)n1,-7.35%,-8.11%,0.58%,14.6%,-2.93%,-0.833%,7.35%,1.24%,5.94%,11%,6.2%
Clc1snnc1CN1CCCC(Cn2cncn2)C1 (configuration not stated),-1.77%,17.7%,-3.42%,-8.68%,1.98%,-1.52%,18.6%,6.4%,10.3%,29.1%,-10.8%
Cc1ccc(N2CC3(CCN(c4nccs4)C3)C2)nn1,0.227%,2.74%,1.72%,6.68%,-0.794%,0.798%,14%,0.564%,5.21%,11.1%,0.982%
